PubChem BioAssay AID1159580 (chemical genetic matrix, 2015)
Screen size: about 5,500 compounds; about 2,000 (36%) were called active. Not shown: some 18% with an inconclusive outcome. Cut-off read from the data, not from the text of the source: active = normalized growth mostly below about 0.91 (no sharp cut-off); inconclusive = no clear call, values can overlap the other calls; inactive = mostly above about 0.92. Some of the results follow.

Assay: chemical genetic growth profiling, strain panel (AID 1159580);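 note: tested at 20 µM; growth read once vehicle control cultures reached saturation at 30 °C; 1 = growth at the plate median or of vehicle wells; lower values mean less growth of the strain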
Settings: S. cerevisiae deletion strains, growth OD

Measured: normalized growth

COC(=O)c1cc2c(cn1)[nH]c1ccccc12
inactive: locus YAL040C, strain CLN3, active compounds read low 0.978 | locus YCL061C, strain MRC1 (second series), active compounds read low 1 | locus YDR150W, strain NUM1, active compounds read low 0.999 | locus YDR363W, strain ESC2, active compounds read low 0.996 | locus YER002W, strain NOP16, active compounds read low 0.986 | locus YMR263W, strain SAP30, active compounds read low 1 | locus YMR307W, strain GAS1, active compounds read low 0.998 | locus YNL153C, strain GIM3, active compounds read low 0.995 | locus YNL175C, strain NOP13, active compounds read low 0.988 | locus YNL197C, strain WHI3, active compounds read low 0.993 | locus YNL224C, strain SQS1, active compounds read low 0.981 | locus YNL322C, strain KRE1, active compounds read low 1.01 | locus YOR083W, strain WHI5 (second series), active compounds read low 0.96 | locus YPL241C, strain CIN2, active compounds read low 1
